Experimental data taken from the supplement of paper PMC11417369.
In all, about 25,000 sequences were measured (“ln(normalized median fluorescence intensity)”: median about 9.7, highest 2% from about 11 on). Many of the other results were omitted from the sample, so the highest values are more common in it than they were.

Test system: PfAP2-HC AP2 domain (GST-tagged)
Assay: gcPBM binding intensity (ln(normalized median fluorescence intensity)); higher = stronger DNA binding
How it was run: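 For binding intensity, the highest Masliner-normalised natural-log median intensity across replicate spots of either probe orientation was taken. Protein bound to the array was stained with Alexa488 anti-GST antibody and scanned at 488 nm. The protein, GST-tagged P. falciparum DNA-binding domains from E. coli at about 25 μg on average, had been applied for 1 h to an Agilent 4 × 180k array of primer-extended double-stranded 36-bp intergenic genomic probes and negative controls.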

In order of falling “gcPBM binding intensity (ln)” value:
1. TACAGACATAGACACACACACACGCATAAAAAAAAA [CACACA_site6820]  11.4
2. TACACCCATAGACACACACACACGCATAAAAAAAAA [CACACA_site8428]  11.1
3. ATAAGAAAAGGACACACACACAAAAAAAAAAAAAAA [CACACA_site7351]  11.1
4. AGATATAAGAAAAGCACACACACACTAGAAAAAAAA [CACACA_site5559]  11
5. AGTAAAAGAAAGCACACACACATGTATATATGTATG [CACACA_site3858]  11
6. AAAAAAAAAAAGCACACACACATATGCGTATATATA [CACACA_site954]  10.9
7. AGTAAAAGAAAGCACACACACATGTATATAGGTATG [CACACA_site7759]  10.9
8. CACCCATAGAAACACACACACGCATAAAAAAAAAAA [CACACA_site1513]  10.7
9. TATATACACAGACACACACACACATACACGCACATA [CACACA_site6909]  10.5
10. TACAGACAGAAACACACACACACGCATAAAAAAAAA [CACACA_site1514]  10.5
11. AAGAAAAGCATAGATGCACACATATATATATATATA [CACACA_site8675]  10.5
12. ATACAATACAAAAACACACACAAAAAAAGAAAAGGA [CACACA_site2156]  10.4
13. AAAAAAAAAAAGCACACACACATATGAGTATATATA [CACACA_site4683]  10.3
14. AAAAAAAAAAAAAGCACACACACATATGCGTATATA [CACACA_site953]  10.3
15. TAGGAAAAGAAAAGCACACACATAAATAGATATATA [CACACA_site6382]  10.3
16. TACACATACCCATACACACGCATAGAAACATACGAA [CACACA_site5212]  10.2
17. AATAAATAAAAATGCACACAGTTAACATGTTGAATT [CACACA_site4795]  10.2
18. ATATATATTATGTGTGTGCACTTTTGTTATTATTAT  10.2
19. AAAGTAAAAGAAAGCACACACACATGTATATATGTA [CACACA_site3857]  10.2
20. ATAAGAAAAAGACACACACACAAAAAAAAAAAAAAA [CACACA_site2828]  10.2
21. GATATGTTTTCCTAGGTTCATGATGATAGGTAGTTT [XGTACX_negctrl_site217]  9.83
22. ATTTTTATTAGTTATTGTACTTATTATTTATTAATT [XGTACX_site2568]  9.78
23. TATATAACATAATATACACACATTATGTGCGTAATT [CACACA_site4073]  9.75
24. GCATCTCATTTGTGATGTACTATATTATCCGTTTTT [XGTACX_site7576]  9.71
25. ATATATACAAGTATTTTTTTTTCAAACATTATTTTT [CACACA_negctrl_site1808]  9.68
